# Assay outcomes as filed in PubChem.
# Rows were chosen to be rich in hits. Some 21% of all compounds tested hit in one or more screens of this group.
# DRD3 antagonist: blocks the human D3 dopamine receptor. D3R cells, DiscoveRx beta-arrestin luminescence, antagonist mode; active compounds read low. max response, negative = inhibition, %. 2.5% of 360,000 active; in the data active = max response below about -50%; inconclusive = no clear call, values can overlap the other calls; note: % is set by controls: 0 for no effect and ±100 for the full control effect
# Target sequence (P35462 whole entry, looked up): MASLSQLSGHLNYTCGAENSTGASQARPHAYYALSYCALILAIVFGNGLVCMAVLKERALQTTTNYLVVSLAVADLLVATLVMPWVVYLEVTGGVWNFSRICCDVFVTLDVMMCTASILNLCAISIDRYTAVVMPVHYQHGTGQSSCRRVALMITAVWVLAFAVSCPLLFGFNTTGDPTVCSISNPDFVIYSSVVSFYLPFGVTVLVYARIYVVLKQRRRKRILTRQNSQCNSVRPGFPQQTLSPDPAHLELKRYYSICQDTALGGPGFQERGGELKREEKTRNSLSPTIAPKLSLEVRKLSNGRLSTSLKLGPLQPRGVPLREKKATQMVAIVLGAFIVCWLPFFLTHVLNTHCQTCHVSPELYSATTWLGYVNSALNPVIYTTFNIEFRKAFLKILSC
#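 Cells plated overnight at 1500 cells/well, then exposed to library compounds with dopamine controls for 90 minutes at 37 degrees C. DiscoveRx reagent added for 30–60 minutes at room temperature; luminescence read, quantitative HTS format.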
# TDP1 cell noCPT: qHTS for Inhibitors of human tyrosyl-DNA phosphodiesterase 1 (TDP1): qHTS in cells in absence of CPT. 15% of 420,000 active. DT40 Tdp1-/- hTDP1 cells, no CPT, ATP luminescence, 48 h. Potency, µM (top dose mostly 46.2 µM), inactives show at the top dose activity change, negative = growth inhibition, most hits filed as inhibitors; note: potency is the fitted concentration of half-maximal effect; % is set by controls: 0 for no effect and ±100 for the full control effect; nearly all actives have a fitted effect of over 55% in size
#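 Camptothecin absent (DMSO only). Human TDP1-complemented DT40 knockout cells, 400 cells/well, 37 °C for minimum 48 hr; ATP measured via CellTiter-Glo, 30 min dark incubation, luminescence.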
# ClpP mod: qHTS Assay for Activators of ClpP. ATP-dependent Clp protease proteolytic subunit (Bacillus subtilis (strain 168)), P80244. purified B. subtilis ClpP, FRET peptide cleavage, 20 min. Potency, µM (top dose mostly 57.5 µM), for the others: at the highest dose activity change, negative = active. 1.9% of 340,000 active. AID 651965, 2013; active = well fitted falling curve with a large enough effect; inconclusive = small, poorly fitted or top-dose-only effect; inactive = no such curve, though single readings can be large or run the other way; note: potency is the fitted concentration of half-maximal effect; the source files actives as falling curves though it sought activators and does not explain the sign; nearly all actives have a fitted effect of over 65% in size
#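 Purified B. subtilis ClpP, 10 microg/mL final in Tris/HCl pH8 with KCl, BSA, glycerol and Tween-20, cleaved an Abz/nitrotyrosine-quenched decapeptide. Fluorescence (ex 320, em 430) was read at 0 and 20 min at room temperature. Delta was normalized to 5.8 microM ADEP and DMSO/no-enzyme controls.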
# DT40 TDP1 CPT: DT40-hTDP1 cell growth loss with CPT; 12% of 420,000 active; AID 686979; Potency, µM (doses to about 46.2 µM), for the others: at the highest dose activity change, negative = growth inhibition, most hits filed as inhibitors; chicken DT40 Tdp1-/-;hTDP1 cells + 20 nM CPT, ATP luminescence, 48 h; note: potency is the fitted concentration of half-maximal effect; % is set by controls: 0 for no effect and ±100 for the full control effect; nearly all actives have a fitted effect of over 55% in size
#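 Chicken DT40 Tdp1-/- cells stably complemented with human TDP1 were seeded at 400 cells/well in medium containing 20 nM camptothecin, exposed to pin-transferred compounds, and grown at 37 °C for at least 48 hr. Viability was read as ATP luminescence.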
# IL-1B inflam inh: blocks inflammasome-driven IL-1 beta release; THP-1 LPS/ATP IL-1B secretion, AlphaLISA, 16 h; active compounds read low; activity change, % at 57.5 µM; 4.7% of 360,000 active; in the data active = activity change below about -50%; inconclusive = mostly about -30% to -49%; note: % is set by controls: 0 for no effect and ±100 for the full control effect
#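 Secreted IL-1B measured by AlphaLISA bead assay after 16 h compound exposure of THP-1 cells; compounds (final up to 57.5 uM) added 1 h before LPS (250 ng/mL) and ATP (1.25 mM) stimulation; lower signal means less secretion.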
# DRD3 agonist: agonists of human D3 dopamine receptor; AID 652048; 0.58% of 410,000 active; D3R DiscoveRx beta-arrestin cells, luminescence, 90 min; max activation, %; P35462; in the data active = max activation above about 30%; note: 0% is about no effect
#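 Cells at 1500/well, incubated overnight, then treated with pinned compounds (dopamine as control) for 90 min at 37 degrees C. DiscoveRx reagent added for 30 - 60 minutes at room temperature; luminescence read.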
# An asterisk follows results filed as active; ? = inconclusive; . = no result given. Unless noted, calls come from the whole dose curve; as a rule, active = well fitted inhibition curve with a large enough effect; inconclusive = small, poorly fitted or top-dose-only effect; inactive = flat fitted curve, though single readings scatter.
SMILES,DRD3 antagonist,TDP1 cell noCPT,ClpP mod,DT40 TDP1 CPT,IL-1B inflam inh,DRD3 agonist
CCCC(=O)OC1=C(C(C)=O)N(Cc2ccccc2)S(=O)(=O)c2ccccc21,.,?,-2%,?,.,-7
COc1cccc(C(=O)N2N=C(c3cccc(OC)c3)CC2(O)C(F)(F)F)c1 (centres undefined),1,?,0%,?,-2,9
Nc1nonc1-n1nnc(C(=O)N/N=C/c2cccs2)c1-c1ccc2c(c1)OCO2,-6,-28%,0%,?,-11,-8
CC(C)c1ccc(NC(=O)CCS(=O)(=O)c2ccc(Br)s2)cc1,.,16µM*,-2%,18µM*,.,-4
CC(=O)COc1cccc2ccc(/C=C/c3ccc(Br)s3)nc12,-20,?,?,21µM*,12,-8
COc1ccccc1NS(=O)(=O)c1cccs1,9,-8%,1%,16%,15,-3
CCN(Cc1ccccc1)C1CCN(Cc2ccccc2)CC1,2,6%,1%,-3%,?,-18
CCC(C(=O)NC1CCCC1)n1c(C2CCCC2)nc2ccccc21 (centres undefined),15,?,-2%,-25%,-25,0
CCCn1c(N)c(Sc2ccccc2)c(=O)n(CCC)c1=O,6,15µM*,0%,?,0,0
O=C(CSc1ccccn1)N1CCN(c2ncc(C(F)(F)F)cc2Cl)CC1,-6,16µM*,?,?,-8,-11
CC1CC(C)CN(C(=O)C2CCN(S(=O)(=O)c3ccc4c(c3)CC(C)N4C(=O)C3CC3)CC2)C1 (centres undefined),14,?,2%,16µM*,?,-2
c1ccc(COc2ccc(OCCCN3CCCC3)cc2)cc1,?,?,1%,8%,3,0
CCOc1ccc(NC(=S)N(CCCN2CCCC2)Cc2cccn2Cc2ccc(Cl)cc2)cc1,-10,?,.,15µM*,-23,-10
COc1cccc(-c2nc(N3CCCC3)c3ccccc3n2)c1O,48,12µM*,.,18µM*,16,1
COc1ccc(-c2cc(C(F)(F)F)n3nc(C(=O)Nc4cccc(Cl)c4Cl)cc3n2)cc1OC,.,-3%,-3%,-5%,.,-6
CNc1nc(NCC2CCCCC2)c2sccc2n1,8,13µM*,-11%,13µM*,-21,5
O=C(Nc1ccccc1)Nc1ccc(-n2ccc(C(F)(F)F)n2)cc1,7,18µM*,-4%,?,?,4
COC(=O)c1ccc(C(=O)NC2CCCc3c2cnn3-c2ccccc2F)nc1 (centres undefined),2,2.9µM*,-1%,5.2µM*,75,3
CN(C)C(=O)CCc1ccc2c3c([nH]c2c1)[C@]1(CCc2ccccc2)[C@@H](C(=O)N2CCCCC2)C[C@H](CC(=O)NCc2ccco2)C(=O)N1CC3,3,?,1%,-13%,-22,1
O=S(=O)(c1ccccc1)c1nc(-c2ccco2)oc1NCCN1CCOCC1,-20,-3%,-1%,-19%,14,-39
O=C(CSc1ccc2ccccc2c1)Nc1nc2ccccc2[nH]1,7,?,-1%,-30%,26,-2
Cc1ccc(CN(C)C2CCN(C)CC2)cc1,12,-18%,3%,?,-19,4
COc1ccccc1NC(=O)CN1CCN(CC(=O)Nc2ccc(F)cc2)CC1,-17,?,-3%,-21%,-10,1
O=C(CNC(=O)c1ccccc1F)NCCN1C(=O)S/C(=C\c2ccccc2Cl)C1=O,2,?,5%,-26%,6,4
COc1cccc(CNc2ncnc3cc(Cl)ccc23)c1,-3,?,-5%,?,-2,0
Fc1ccc(-c2nc3ccc(Cl)cn3c2Cc2ccccc2)cc1,33,?,?,?,19,5
